# Laboratory results from the supplement of paper PMC4466140.
# Target: AgAbp1
# Assay: SPOT peptide array binding signal intensity (averaged, normalized) (arbitrary units (background-subtracted, floor 0; scale differs between SH3 domains)); higher = stronger binding of the SH3 domain to the peptide
# Summary of the method: (§1)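 GST-fused SH3 domains, from four yeast species, were produced in E. coli BL21(DE3) and captured on glutathione Sepharose. Membranes of cellulose carrying synthetic 15-mer peptides, in which cysteines had been replaced by serines, were exposed to each domain at 10 μg/ml overnight at 4°C in TBS-based blocking buffer. After anti-GST antibody, an HRP anti-mouse secondary and luminol, spots were imaged and quantified using Genespotter. Binding signal is normalized and background-subtracted spot intensity, averaged over replicates, in arbitrary units that differ between domains.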
row,Binder,SPOT peptide array binding signal intensity
1,AATTSTPPLPRRRAT,73

# Target: AgBbc1
# Assay: as above
# Summary of the method: as §1
row,Binder,SPOT peptide array binding signal intensity
1,AATTSTPPLPRRRAT,800

# Target: AgBem1-D1
# Assay: as above
# Summary of the method: as §1
row,Binder,SPOT peptide array binding signal intensity
1,AATTSTPPLPRRRAT,≤ 0

# Target: AgBzz1-D1
# Assay: as above
# Summary of the method: as §1
row,Binder,SPOT peptide array binding signal intensity
1,AATTSTPPLPRRRAT,188

# Target: AgBzz1-D2
# Assay: as above
# Summary of the method: as §1
row,Binder,SPOT peptide array binding signal intensity
1,AATTSTPPLPRRRAT,53.5

# Target: AgCyk3
# Assay: as above
# Summary of the method: as §1
row,Binder,SPOT peptide array binding signal intensity
1,AATTSTPPLPRRRAT,3

# Target: AgFus1
# Assay: as above
# Summary of the method: as §1
row,Binder,SPOT peptide array binding signal intensity
1,AATTSTPPLPRRRAT,5

# Target: AgHof1
# Assay: as above
# Summary of the method: as §1
row,Binder,SPOT peptide array binding signal intensity
1,AATTSTPPLPRRRAT,142

# Target: AgHse1
# Assay: as above
# Summary of the method: as §1
row,Binder,SPOT peptide array binding signal intensity
1,AATTSTPPLPRRRAT,21

# Target: AgLsb1
# Assay: as above
# Summary of the method: as §1
row,Binder,SPOT peptide array binding signal intensity
1,AATTSTPPLPRRRAT,464

# Target: AgLsb4
# Assay: as above
# Summary of the method: as §1
row,Binder,SPOT peptide array binding signal intensity
1,AATTSTPPLPRRRAT,5320

# Target: AgMyo5
# Assay: as above
# Summary of the method: as §1
row,Binder,SPOT peptide array binding signal intensity
1,AATTSTPPLPRRRAT,12.5

# Target: AgNbp2
# Assay: as above
# Summary of the method: as §1
row,Binder,SPOT peptide array binding signal intensity
1,AATTSTPPLPRRRAT,≤ 0

# Target: AgRvs167
# Assay: as above
# Summary of the method: as §1
row,Binder,SPOT peptide array binding signal intensity
1,AATTSTPPLPRRRAT,591

# Target: AgSho1
# Assay: as above
# Summary of the method: as §1
row,Binder,SPOT peptide array binding signal intensity
1,AATTSTPPLPRRRAT,≤ 0

# Target: AgSla1-D1-D2
# Assay: as above
# Summary of the method: as §1
row,Binder,SPOT peptide array binding signal intensity
1,AATTSTPPLPRRRAT,6

# Target: AgSla1-D3
# Assay: as above
# Summary of the method: as §1
row,Binder,SPOT peptide array binding signal intensity
1,AATTSTPPLPRRRAT,≤ 0

# Target: CaAbp1-D1
# Assay: as above
# Summary of the method: as §1
row,Binder,SPOT peptide array binding signal intensity
1,AATTSTPPLPRRRAT,142

# Target: CaAbp1-D2
# Assay: as above
# Summary of the method: as §1
row,Binder,SPOT peptide array binding signal intensity
1,AATTSTPPLPRRRAT,229

# Target: CaBbc1
# Assay: as above
# Summary of the method: as §1
row,Binder,SPOT peptide array binding signal intensity
1,AATTSTPPLPRRRAT,1600

# Target: CaBem1-D1
# Assay: as above
# Summary of the method: as §1
row,Binder,SPOT peptide array binding signal intensity
1,AATTSTPPLPRRRAT,11

# Target: CaBzz1-D1
# Assay: as above
# Summary of the method: as §1
row,Binder,SPOT peptide array binding signal intensity
1,AATTSTPPLPRRRAT,520

# Target: CaBzz1-D2
# Assay: as above
# Summary of the method: as §1
row,Binder,SPOT peptide array binding signal intensity
1,AATTSTPPLPRRRAT,362

# Target: CaCyk3
# Assay: as above
# Summary of the method: as §1
row,Binder,SPOT peptide array binding signal intensity
1,AATTSTPPLPRRRAT,60.5

# Target: CaFus1
# Assay: as above
# Summary of the method: as §1
row,Binder,SPOT peptide array binding signal intensity
1,AATTSTPPLPRRRAT,68

# Target: CaHof1
# Assay: as above
# Summary of the method: as §1
row,Binder,SPOT peptide array binding signal intensity
1,AATTSTPPLPRRRAT,8.75

# Target: CaHse1
# Assay: as above
# Summary of the method: as §1
row,Binder,SPOT peptide array binding signal intensity
1,AATTSTPPLPRRRAT,≤ 0

# Target: CaLsb1
# Assay: as above
# Summary of the method: as §1
row,Binder,SPOT peptide array binding signal intensity
1,AATTSTPPLPRRRAT,8.5

# Target: CaLsb4
# Assay: as above
# Summary of the method: as §1
row,Binder,SPOT peptide array binding signal intensity
1,AATTSTPPLPRRRAT,5270

# Target: CaMyo5
# Assay: as above
# Summary of the method: as §1
row,Binder,SPOT peptide array binding signal intensity
1,AATTSTPPLPRRRAT,8

# Target: CaNbp2
# Assay: as above
# Summary of the method: as §1
row,Binder,SPOT peptide array binding signal intensity
1,AATTSTPPLPRRRAT,94

# Target: CaRvs167
# Assay: as above
# Summary of the method: as §1
row,Binder,SPOT peptide array binding signal intensity
1,AATTSTPPLPRRRAT,700

# Target: CaRvs167-3
# Assay: as above
# Summary of the method: as §1
row,Binder,SPOT peptide array binding signal intensity
1,AATTSTPPLPRRRAT,1

# Target: CaSho1
# Assay: as above
# Summary of the method: as §1
row,Binder,SPOT peptide array binding signal intensity
1,AATTSTPPLPRRRAT,7

# Target: CaSla1-D1-D2
# Assay: as above
# Summary of the method: as §1
row,Binder,SPOT peptide array binding signal intensity
1,AATTSTPPLPRRRAT,906

# Target: CaSla1-D3
# Assay: as above
# Summary of the method: as §1
row,Binder,SPOT peptide array binding signal intensity
1,AATTSTPPLPRRRAT,≤ 0

# Target: ScAbp1
# Assay: as above
# Summary of the method: as §1
row,Binder,SPOT peptide array binding signal intensity
1,AATTSTPPLPRRRAT,109

# Target: ScBbc1
# Assay: as above
# Summary of the method: as §1
row,Binder,SPOT peptide array binding signal intensity
1,AATTSTPPLPRRRAT,726

# Target: ScBem1-D1
# Assay: as above
# Summary of the method: as §1
row,Binder,SPOT peptide array binding signal intensity
1,AATTSTPPLPRRRAT,3

# Target: ScBzz1-D1
# Assay: as above
# Summary of the method: as §1
row,Binder,SPOT peptide array binding signal intensity
1,AATTSTPPLPRRRAT,10.5

# Target: ScBzz1-D2
# Assay: as above
# Summary of the method: as §1
row,Binder,SPOT peptide array binding signal intensity
1,AATTSTPPLPRRRAT,9

# Target: ScCyk3
# Assay: as above
# Summary of the method: as §1
row,Binder,SPOT peptide array binding signal intensity
1,AATTSTPPLPRRRAT,16

# Target: ScFus1
# Assay: as above
# Summary of the method: as §1
row,Binder,SPOT peptide array binding signal intensity
1,AATTSTPPLPRRRAT,≤ 0

# Target: ScHof1
# Assay: as above
# Summary of the method: as §1
row,Binder,SPOT peptide array binding signal intensity
1,AATTSTPPLPRRRAT,9.75

# Target: ScHse1
# Assay: as above
# Summary of the method: as §1
row,Binder,SPOT peptide array binding signal intensity
1,AATTSTPPLPRRRAT,70

# Target: ScLsb1
# Assay: as above
# Summary of the method: as §1
row,Binder,SPOT peptide array binding signal intensity
1,AATTSTPPLPRRRAT,232

# Target: ScLsb2
# Assay: as above
# Summary of the method: as §1
row,Binder,SPOT peptide array binding signal intensity
1,AATTSTPPLPRRRAT,202

# Target: ScLsb3
# Assay: as above
# Summary of the method: as §1
row,Binder,SPOT peptide array binding signal intensity
1,AATTSTPPLPRRRAT,6300

# Target: ScLsb4
# Assay: as above
# Summary of the method: as §1
row,Binder,SPOT peptide array binding signal intensity
1,AATTSTPPLPRRRAT,2060

# Target: ScMyo3
# Assay: as above
# Summary of the method: as §1
row,Binder,SPOT peptide array binding signal intensity
1,AATTSTPPLPRRRAT,≤ 0

# Target: ScMyo5
# Assay: as above
# Summary of the method: as §1
row,Binder,SPOT peptide array binding signal intensity
1,AATTSTPPLPRRRAT,≤ 0

# Target: ScNbp2
# Assay: as above
# Summary of the method: as §1
row,Binder,SPOT peptide array binding signal intensity
1,AATTSTPPLPRRRAT,20

# Target: ScPex13
# Assay: as above
# Summary of the method: as §1
row,Binder,SPOT peptide array binding signal intensity
1,AATTSTPPLPRRRAT,1080

# Target: ScRvs167
# Assay: as above
# Summary of the method: as §1
row,Binder,SPOT peptide array binding signal intensity
1,AATTSTPPLPRRRAT,2000

# Target: ScSho1
# Assay: as above
# Summary of the method: as §1
row,Binder,SPOT peptide array binding signal intensity
1,AATTSTPPLPRRRAT,≤ 0

# Target: ScSla1-D1-D2
# Assay: as above
# Summary of the method: as §1
row,Binder,SPOT peptide array binding signal intensity
1,AATTSTPPLPRRRAT,760

# Target: ScSla1-D3
# Assay: as above
# Summary of the method: as §1
row,Binder,SPOT peptide array binding signal intensity
1,AATTSTPPLPRRRAT,11

# Target: SpAbp1-D1
# Assay: as above
# Summary of the method: as §1
row,Binder,SPOT peptide array binding signal intensity
1,AATTSTPPLPRRRAT,16

# Target: SpBbc1
# Assay: as above
# Summary of the method: as §1
row,Binder,SPOT peptide array binding signal intensity
1,AATTSTPPLPRRRAT,104

# Target: SpBzz1-D1
# Assay: as above
# Summary of the method: as §1
row,Binder,SPOT peptide array binding signal intensity
1,AATTSTPPLPRRRAT,877

# Target: SpBzz1-D2
# Assay: as above
# Summary of the method: as §1
row,Binder,SPOT peptide array binding signal intensity
1,AATTSTPPLPRRRAT,≤ 0

# Target: SpCyk3
# Assay: as above
# Summary of the method: as §1
row,Binder,SPOT peptide array binding signal intensity
1,AATTSTPPLPRRRAT,9

# Target: SpHof1
# Assay: as above
# Summary of the method: as §1
row,Binder,SPOT peptide array binding signal intensity
1,AATTSTPPLPRRRAT,178

# Target: SpHof1-2
# Assay: as above
# Summary of the method: as §1
row,Binder,SPOT peptide array binding signal intensity
1,AATTSTPPLPRRRAT,78.5

# Target: SpHof1-3
# Assay: as above
# Summary of the method: as §1
row,Binder,SPOT peptide array binding signal intensity
1,AATTSTPPLPRRRAT,66.5

# Target: SpHse1
# Assay: as above
# Summary of the method: as §1
row,Binder,SPOT peptide array binding signal intensity
1,AATTSTPPLPRRRAT,8.25

# Target: SpLsb1
# Assay: as above
# Summary of the method: as §1
row,Binder,SPOT peptide array binding signal intensity
1,AATTSTPPLPRRRAT,712

# Target: SpLsb4
# Assay: as above
# Summary of the method: as §1
row,Binder,SPOT peptide array binding signal intensity
1,AATTSTPPLPRRRAT,4540

# Target: SpMyo1
# Assay: as above
# Summary of the method: as §1
row,Binder,SPOT peptide array binding signal intensity
1,AATTSTPPLPRRRAT,113

# Target: SpNbp2
# Assay: as above
# Summary of the method: as §1
row,Binder,SPOT peptide array binding signal intensity
1,AATTSTPPLPRRRAT,1.5

# Target: SpPex13
# Assay: as above
# Summary of the method: as §1
row,Binder,SPOT peptide array binding signal intensity
1,AATTSTPPLPRRRAT,3

# Target: SpRvs167
# Assay: as above
# Summary of the method: as §1
row,Binder,SPOT peptide array binding signal intensity
1,AATTSTPPLPRRRAT,1970

# Target: SpSla1-D1-D2
# Assay: as above
# Summary of the method: as §1
row,Binder,SPOT peptide array binding signal intensity
1,AATTSTPPLPRRRAT,15.5

# Target: SpSla1-D3
# Assay: as above
# Summary of the method: as §1
row,Binder,SPOT peptide array binding signal intensity
1,AATTSTPPLPRRRAT,≤ 0
